# Many of the other results were omitted from the sample, so the strongest signals are more common in it than they were.
# B1: Mermaid1 (Stilbonema majum) (protein)
# chain: MGSSHHHHHHSSGLVPRGSHMAASGWLRSPQGTVVKLYRRSLSWSKADEFCKDVDGRLVVDRTADMHLFLIKNVLKEKKSRVWVGLRRTAPHSRTWIWSDGTRQNEDDLDANLWLRDEPNDAAGEEECALFMYSPWEKAWGLNDYLCRGGCRSYQFICEKWIR
# Assays:
# Test in all cases: glycan array binding signal (z-score within array); higher = stronger binding
# Conditions in all cases: glycan notation: IUPAC condensed, linker removed
# [1] = biological target: Gal(b1-4)GlcNAc(b1-3)Gal(b1-4)GlcNAc(b1-3)Gal(b1-4)GlcNAc(b1-3)Gal(b1-4)GlcNAc(b1-3)Gal(b1-4)GlcNAc(b1-2)Man(a1-3)[Gal(b1-4)GlcNAc(b1-3)Gal(b1-4)GlcNAc(b1-3)Gal(b1-4)GlcNAc(b1-3)Gal(b1-4)GlcNAc(b1-3)Gal(b1-4)GlcNAc(b1-2)Man(a1-6)]Man(b1-4)GlcNAc(b1-4)GlcNAc
# How it was run: (§1)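 Glycan array data came from 3228 arrays in the Consortium for Functional Glycomics database, and only arrays with an available protein sequence were kept. Glycan names were put into IUPAC-condensed notation, and columns mapping to the same glycan were averaged. The binding signal is a within-array Z-score, averaged across arrays of one protein sequence run at different concentrations or buffers and across linkers. A negative Z-score can be read as non-binding.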
# [2] = biological target: Gal(b1-4)GlcNAc(b1-3)Gal(b1-4)GlcNAc(b1-3)Gal(b1-4)GlcNAc(b1-3)Gal(b1-4)GlcNAc(b1-3)Gal(b1-4)GlcNAc(b1-2)Man(a1-3)[Gal(b1-4)GlcNAc(b1-3)Gal(b1-4)GlcNAc(b1-3)Gal(b1-4)GlcNAc(b1-3)Gal(b1-4)GlcNAc(b1-3)Gal(b1-4)GlcNAc(b1-2)Man(a1-6)]Man(b1-4)GlcNAc(b1-4)[Fuc(a1-6)]GlcNAc
# How it was run: as §1
# [3] = biological target: Gal(b1-4)GlcNAc(b1-3)Gal(b1-4)GlcNAc(b1-3)[Gal(b1-4)GlcNAc(b1-3)Gal(b1-4)GlcNAc(b1-6)]GalNAc
# How it was run: as §1
# [4] = biological target: Gal3S(b1-3)GlcNAc
# How it was run: as §1
# [5] = biological target: Gal3S6S(b1-4)GlcNAc6S
# How it was run: as §1
# [6] = biological target: Gal6P(b1-4)GlcNAc
# How it was run: as §1
# [7] = biological target: GalNAc(b1-3)Gal(a1-6)Gal(b1-4)Glc
# How it was run: as §1
# [8] = biological target: GalNAc(b1-4)GlcNAc(b1-2)Man
# How it was run: as §1
# [9] = biological target: GalNAc3S(b1-4)[Fuc(a1-3)]GlcNAc
# How it was run: as §1
# [10] = biological target: GlcA(b1-3)GlcNAc
# How it was run: as §1
# [11] = biological target: GlcNAc(b1-2)Man(a1-3)[GlcNAc(b1-2)Man(a1-6)]Man(b1-4)GlcNAc(b1-4)GlcNAc
# How it was run: as §1
# [12] = biological target: GlcNAc(b1-2)[GlcNAc(b1-4)]Man(a1-3)[GlcNAc(b1-4)][GlcNAc(b1-2)[GlcNAc(b1-6)]Man(a1-6)]Man(b1-4)GlcNAc(b1-4)[Fuc(a1-6)]GlcNAc
# How it was run: as §1
# [13] = biological target: GlcNAc(b1-3)Gal(b1-3)GalNAc
# How it was run: as §1
# [14] = biological target: GlcNAc(b1-3)Gal(b1-4)Glc
# How it was run: as §1
# [15] = biological target: GlcNAc(b1-3)Gal(b1-4)GlcNAc
# How it was run: as §1
# [16] = biological target: GlcNAc(b1-3)Gal(b1-4)GlcNAc(b1-3)Gal(b1-4)GlcNAc(b1-3)Gal(b1-4)GlcNAc(b1-2)Man(a1-3)[GlcNAc(b1-3)Gal(b1-4)GlcNAc(b1-3)Gal(b1-4)GlcNAc(b1-3)Gal(b1-4)GlcNAc(b1-2)Man(a1-6)]Man(b1-4)GlcNAc(b1-4)[Fuc(a1-6)]GlcNAc
# How it was run: as §1
# [17] = biological target: GlcNAc(b1-3)Gal(b1-4)GlcNAc(b1-6)[GlcNAc(b1-3)Gal(b1-3)]GalNAc
# How it was run: as §1
# [18] = biological target: Man(a1-2)Man(a1-3)[Man(a1-6)]Man(a1-6)[Man(a1-2)Man(a1-3)]Man(b1-4)GlcNAc(b1-4)GlcNAc
# How it was run: as §1
# [19] = biological target: Man(b1-4)GlcNAc
# How it was run: as §1
# [20] = biological target: Neu5Ac(a2-3)Gal(b1-3)GalNAc6S
# How it was run: as §1
# [21] = biological target: Neu5Ac(a2-3)Gal(b1-3)GlcNAc6S
# How it was run: as §1
# [22] = biological target: Neu5Ac(a2-3)Gal(b1-3)[Fuc(a1-4)]GlcNAc(b1-3)Gal(b1-4)[Fuc(a1-3)]GlcNAc
# How it was run: as §1
# [23] = biological target: Neu5Ac(a2-3)Gal(b1-4)GlcNAc(b1-2)[Neu5Ac(a2-3)Gal(b1-4)GlcNAc(b1-4)]Man(a1-3)[GlcNAc(b1-4)][Neu5Ac(a2-3)Gal(b1-4)GlcNAc(b1-2)[Neu5Ac(a2-3)Gal(b1-4)GlcNAc(b1-6)]Man(a1-6)]Man(b1-4)GlcNAc(b1-4)GlcNAc
# How it was run: as §1
# [24] = biological target: Neu5Ac(a2-3)Gal(b1-4)GlcNAc(b1-6)[Gal(b1-3)]GalNAc
# How it was run: as §1
# [25] = biological target: Neu5Ac(a2-3)Gal(b1-4)[Fuc(a1-3)]GlcNAc(b1-3)Gal(b1-4)GlcNAc
# How it was run: as §1
# [26] = biological target: Neu5Ac(a2-3)GalNAc
# How it was run: as §1
# [27] = biological target: Neu5Ac(a2-6)Gal(b1-4)GlcNAc(b1-2)Man(a1-6)Man(b1-4)GlcNAc(b1-4)GlcNAc
# How it was run: as §1
# [28] = biological target: Neu5Ac(a2-6)Gal(b1-4)GlcNAc(b1-3)Gal(b1-4)[Fuc(a1-3)]GlcNAc(b1-3)Gal(b1-4)[Fuc(a1-3)]GlcNAc
# How it was run: as §1
# [29] = biological target: Neu5Ac(a2-8)Neu5Ac
# How it was run: as §1
# [30] = biological target: Neu5Gc(a2-3)Gal(b1-3)GlcNAc
# How it was run: as §1
# [31] = biological target: Neu5Gc(a2-8)Neu5Gc(a2-6)Gal(b1-4)GlcNAc
# How it was run: as §1
binder,measurement,setting,value
B1,glycan array binding signal (z-score),[1],0.715
same,glycan array binding signal (z-score),[2],-0.28
same,glycan array binding signal (z-score),[3],-0.17
same,glycan array binding signal (z-score),[4],0.37
same,glycan array binding signal (z-score),[5],-0.524
same,glycan array binding signal (z-score),[6],-0.911
same,glycan array binding signal (z-score),[7],-0.59
same,glycan array binding signal (z-score),[8],3.48
same,glycan array binding signal (z-score),[9],0.714
same,glycan array binding signal (z-score),[10],-0.379
same,glycan array binding signal (z-score),[11],-0.645
same,glycan array binding signal (z-score),[12],-0.663
same,glycan array binding signal (z-score),[13],-0.864
same,glycan array binding signal (z-score),[14],0.313
same,glycan array binding signal (z-score),[15],-0.029
same,glycan array binding signal (z-score),[16],0.762
same,glycan array binding signal (z-score),[17],-0.841
same,glycan array binding signal (z-score),[18],-0.285
same,glycan array binding signal (z-score),[19],8.49
same,glycan array binding signal (z-score),[20],0.152
same,glycan array binding signal (z-score),[21],0.494
same,glycan array binding signal (z-score),[22],2.98
same,glycan array binding signal (z-score),[23],-0.428
same,glycan array binding signal (z-score),[24],5.42
same,glycan array binding signal (z-score),[25],-0.359
same,glycan array binding signal (z-score),[26],-0.535
same,glycan array binding signal (z-score),[27],-0.437
same,glycan array binding signal (z-score),[28],-0.822
same,glycan array binding signal (z-score),[29],-0.351
same,glycan array binding signal (z-score),[30],-0.396
same,glycan array binding signal (z-score),[31],0.03

# Reference: the supplement of paper PMC8728848
